Our source for the outcome and AC50 values is PubChem BioAssay (EPA / NIEHS).

Assay [1] in a line: CCTE_Shafer_MEA_acute_AB: CCTE's Alamar Blue Assay for Cytotoxicity in the Neural Acute Assay, Shafer Lab (AID 2284069; active means hit-call score of the fitted dose curve at least 0.9, where 1 is the maximum;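 further: active compounds lower the viability signal compared with DMSO wells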). The procedure, abridged: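 Metabolic activity in chemically exposed rat cortical neurons (MEA cultures, day 13/15 post-plating) measured via CellTiter Blue resazurin reduction, 544/590 nm fluorescence; fitted relative to DMSO, with signal loss indicating reduced viability.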
In general terms: Alamar Blue is a resazurin reagent that responds to reducing activity.

Assay [2] can be described thus: CCTE_Shafer_MEA_acute_LDH: CCTE's Lactate Dehydrogenase Assay for Cytotoxicity in the Neural Acute Assay, Shafer Lab (AID 2284086; active means hit-call score of the fitted dose curve at least 0.9, where 1 is the maximum;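 further: active means LDH release rises above DMSO vehicle level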). The gist of the method: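 Released lactate dehydrogenase, read at 490 nm, indicated cytotoxicity after acute 40-min compound treatment of rat cortical neuron networks grown on 48-well MEA plates.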
A short description of assay [3]: CCTE_Shafer_MEA_dev_mutual_information_norm: CCTE's Neural Network Formation Assay for Mutual Information Normalization, Shafer Lab (AID 2284091). The gist of the method:
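Developing rat cortical networks on 16-electrode MEA wells are treated throughout formation (DIV 0–12). Shared electrode information is recorded four times, converted to area-under-curve, and fitted for decreases against DMSO vehicle.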

Assay [4] in a line: CCTE_Shafer_MEA_dev_correlation_coefficient_mean: CCTE's Neural Network Formation Assay for Mean Correlation Coefficient, Shafer Lab (AID 2284093). The gist of the method: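 Read-out: well-mean correlation coefficient of spike trains between electrode pairs, collapsed over four recording days as trapezoidal area-under-the-curve. Developing rat cortical neuron networks grown on MEAs received test chemical continuously from plating.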

Assay [5] can be described thus: IUF_NPC1b_proliferation_BrdU_72hr: Leibniz Research Institute for Environmental Medicine (IUF) 72-hour Neural Progenitor Cell Bromodeoxyuridine (BrdU) Proliferation Assay (NPC1b) (AID 2284207). The gist of the method: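 Proliferation of primary human neural progenitor cells: 72 h compound treatment at 37C, 5% CO2, pH 7.2-7.6, in EGF/FGF-containing medium. Readout is BrdU uptake (last 16 h) by chemiluminescent ELISA, normalised to DMSO.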

Assay [6] in a line: IUF_NPC1a_proliferation_area_72hr: Leibniz Research Institute for Environmental Medicine (IUF) 72-hour Neural Progenitor Cell Proliferation Area Assay (NPC1a) (AID 2284208). The procedure, abridged:
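Proliferation read as increase in sphere area by phase-contrast imaging over 72 h continuous compound exposure (no renewal) of hNPC spheres grown with EGF/FGF at 37C, 5% CO2. Growth-factor withdrawal served as positive control; DMSO as baseline.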

Assay [7] in a line: IUF_NPC1_viability_72hr: Viability Assessment at 72 hours in the Leibniz Research Institute for Environmental Medicine (IUF) Neural Progenitor Cell Proliferation Assay (NPC1) (AID 2284209). The procedure, abridged: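 Each well receives one 0.3 mm progenitor sphere from fetal brain cortex; test chemical is added at plating and left three days. Viability comes from alamar blue fluorescence, multiplexed with LDH and BrdU readouts in the same well.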

A short description of assay [8]: CCTE_Mundy_HCI_Cortical_Synap_Neur_Matur_NeuriteSpotCountPerNeuriteLength: CCTE's Synaptogenesis and Neurite Maturation Assay in rat cortical cells for Neurite Spot Count per Neurite Length, Mundy Lab (AID 2284210). The procedure, abridged: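 Primary rat cortical neurons, compound exposure DIV 7–12, 288.33 h endpoint. Hoechst, anti-MAP2 and anti-synaptophysin labelling; neurite-associated puncta per neurite length scored by automated imaging relative to DMSO controls.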

A short description of assay [9]: CCTE_Mundy_HCI_Cortical_Synap_Neur_Matur_BPCount: CCTE's Synaptogenesis and Neurite Maturation Assay in rat cortical cells for Branch Point Count, Mundy Lab (AID 2284211). The gist of the method:
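Branch point number is quantified by automated imaging of fluorescently labelled neurites and synapses in rat primary cortical neurons exposed from DIV 7 to DIV 12. Activity is analysed relative to DMSO negative control.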

The nature of assay [10]: CCTE_Mundy_HCI_Cortical_NOG_NeuriteCount: CCTE's Neurite Outgrowth Assay in rat cortical cells for Neurite Count, Mundy Lab (AID 2284212).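 Further: cells fixed about two days after chemical exposure began.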 The procedure, abridged:
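Neurite number per cell from high-content imaging of betaIII-tubulin immunostaining, with Hoechst nuclear counterstain.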

Assay [11] can be described thus: CCTE_Mundy_HCI_Cortical_NOG_NeuriteLength: CCTE's Neurite Outgrowth Assay in rat cortical cells for Neurite Length, Mundy Lab (AID 2284213). The gist of the method: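 Neurite length was read by high-content imaging of βIII-tubulin-labelled neurites in rat primary cortical cultures. Activity was fitted relative to DMSO.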
Assay [12] can be described thus: CCTE_Mundy_HCI_Cortical_Synap_Neur_Matur_NeuriteLength: CCTE's Synaptogenesis and Neurite Maturation Assay in rat cortical cells for Neurite Length, Mundy Lab (AID 2284214). The gist of the method: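 Neurite length in rat primary cortical cultures is imaged after MAP2, synaptophysin and Hoechst staining. Dosing starts DIV 7, ending DIV 12; DMSO serves as negative control and baseline.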

The nature of assay [13]: CCTE_Mundy_HCI_Cortical_Synap_Neur_Matur_NeuriteSpotCountPerNeuron: CCTE's Synaptogenesis and Neurite Maturation Assay in rat cortical cells for Neurite Spot Count per Neuron Count, Mundy Lab (AID 2284215). The gist of the method: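 High-content imaging counts synaptophysin puncta along MAP2-labelled neurites per neuron after chemical exposure of rat cortical cells from DIV 7 to termination at DIV 12 (AraC added DIV 5). Loss of signal relative to DMSO.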

Assay [14] can be described thus: CCTE_Mundy_HCI_Cortical_Synap_Neur_Matur_SynapseCount: CCTE's Synaptogenesis and Neurite Maturation Assay in rat cortical cells for Synapse Count, Mundy Lab (AID 2284218). The gist of the method: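 Synapse count per neuron is measured in rat cortical neurons exposed to chemicals between DIV 7 and DIV 12, with glial growth arrested by AraC at DIV 5. Synaptophysin and MAP2 staining is imaged automatically; activity is fitted relative to DMSO.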

Assay [15] in a line: CCTE_Shafer_MEA_dev_AB: CCTE's Alamar Blue Assay for Cytotoxicity in the Neural Network Formation Assay, Shafer Lab (AID 2284083; active means hit-call score of the fitted dose curve at least 0.9, where 1 is the maximum;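 further: twelve days of exposure from plating with re-dosing on DIV 5 and 9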). The procedure, abridged:
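Fluorescent resazurin reduction serves as the viability read-out, with DMSO as negative control and baseline. Cells were primary rat cortical neurons grown on MEA plates and dosed from day 0 to day 12, treatment renewed on DIV 5 and 9.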

Assay [16] can be described thus: CCTE_Shafer_MEA_dev_LDH: CCTE's Lactate Dehydrogenase Assay for Cytotoxicity in the Neural Network Formation Assay, Shafer Lab (AID 2284068; active means hit-call score of the fitted dose curve at least 0.9, where 1 is the maximum;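 further: exposure for twelve days from plating with re-dosing on DIV 5 and 9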). The procedure, abridged: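 Cytotoxicity companion to network-formation recordings: rat cortical neurons received compound over 12 days of development, re-dosed at DIV 5 and 9 feeds. Viability was inferred from LDH enzyme activity relative to DMSO.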

Inconclusive results are not listed. Activity calls are given as the source filed them. How the source made its calls, unless noted: active means hit-call score of the fitted dose curve at least 0.9, where 1 is the maximum; inactive means score below 0.9.

As for `Nc1ccccc1N`, the molecule was called inactive in assay [1] and in assay [2].
Turning to `COc1ccc(S(=O)(=O)N2C(=O)[C@@](c3ccccc3OC)(N3C[C@H](O)C[C@H]3C(=O)N(C)C)c3cc(Cl)ccc32)c(OC)c1`, the molecule was called inactive in assay [1] and in assay [2].
`C[Si]1(C)O[Si](C)(C)O[Si](C)(C)O[Si](C)(C)O1`: the call in assay [2], in assay [3], in assay [4], in assay [5], in [6] and in [7] was inactive. The molecule was classed as inactive in [8], in [9], in [10], in assay [11], in [12] and in assay [13]. The molecule was classed as inactive in assay [14].
The term AC50 denotes the concentration giving half of the maximal activity seen. Turning to `OC[C@@H](O)[C@@H](O)[C@H](O)[C@H](O)CO`, the figures for the AC50 in assay [15] and in assay [14] were 437 nM (active) and 64.8 nM (active), respectively. Moreover, the result in assay [3], in assay [4], in assay [5], in assay [6], in assay [7] and in assay [8] was inactive. The outcome in assay [9], in [10], in assay [11], in [12] and in assay [13] was inactive.
`CC(C)c1ccc(C(=O)N=C(N)N)cc1S(C)(=O)=O`: the result in assay [16], in assay [15], in [3] and in [4] was inactive.
Turning to `Nc1nc(N)c2nc(CNc3ccc(C(=O)N[C@@H](CCC(=O)O)C(=O)O)cc3)cnc2n1`, the outcome in assay [1] was inactive.
As for `CN[C@H]1CC[C@@H](c2ccc(Cl)c(Cl)c2)c2ccc(S(N)(=O)=O)cc21`, the result in [1] and in [2] was inactive.
Consider `COc1ccc2c(c1)c(CC(=O)O)c(C)n2C(=O)c1ccc(Cl)cc1`, for which the result in assay [1] and in assay [2] was inactive.
As to `C=CCc1ccc(O)c(OC)c1`, the call in assay [16], in assay [1], in assay [15], in [2], in [3] and in [4] was inactive.
With `CCCCCCCCCCCCCCCCCC(=O)O`, in [1], the molecule was classed as inactive.
Regarding `CCCCCCCCCCO`, in assay [2], the molecule was called inactive.
The same measure, in the same setting: the entry for `CN1CCCC1=O` is “inactive”.
As for `NS(=O)(=O)c1cc2c(cc1Cl)NCNS2(=O)=O`, the call in [1] and in [2] was inactive.
Turning to `CCOC(=O)C(C)(C)Oc1ccc(Cl)cc1`, the molecule was called inactive in assay [1] and in [2].
